Records with an inconclusive call do not appear. Active and inactive are the calls of the source. Unless noted, calls follow the shape of the dose curve; as a rule, active = well fitted curve in the direction sought with a large enough effect in the repeat runs; inconclusive = weak or mixed curves; inactive = no such curve, though single readings can be large; an effect the other way counts as inactive or inconclusive.
What was measured:
[1] = qHTS assay to identify small molecule antagonists of the thyroid receptor (TR) signaling pathway - cell viability counter screen (AID 743064); also: nearly all actives have a fitted effect of over 50% in size
Method in brief: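 In-well cytotoxicity read by CellTiter-Fluor (30 min, 37 C) following 23.5 h exposure of GH3 cells bearing a TRE-luciferase sensor. Compounds were added alongside 1 nM (final) T3 to drive TR transactivation.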

[2] = qHTS assay to identify small molecule antagonists of the thyroid receptor (TR) signaling pathway (AID 743065); also: series mostly up to about 70 µM; nearly all actives have a fitted effect of over 55% in size
Method in brief: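 Antagonism measured as loss of luciferase signal in GH3 cells stably carrying a TRE-luciferase reporter, co-treated with compound and T3 (1 nM final) for 23.5 h at 37 C. Viability was read in the same well by CellTiter-Fluor.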

[3] = system: thyroid hormone receptor (rat, GH3 cells); experiment: qHTS assay to identify small molecule agonists of the thyroid receptor (TR) signaling pathway (AID 743066; calls by dose curve)
[4] = target: Estrogen receptor (Homo sapiens) (UniProt P03372); experiment: qHTS assay to identify small molecule antagonists of the estrogen receptor alpha (ER-alpha) signaling pathway (AID 743069; active = well fitted curve in the direction sought with a large enough effect in the signal ratio in the repeat runs, not every such curve was filed as active; the % refers to the signal ratio)
Method in brief: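 ER-alpha-UAS-bla GripTite HEK293 line; 2% charcoal-stripped FBS overnight; plated, 4 hr 37C/5% CO2; cpd in DMSO + 17beta-estradiol, 18 hr 37C; LiveBLAzer B/G FRET substrate 2 hr RT; fluorescence intensity.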

[5] = qHTS assay to identify small molecule antagonists of the estrogen receptor alpha (ER-alpha) signaling pathway - cell viability counter screen (AID 743074; calls by dose curve;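 also: HEK293 cells carrying ER-alpha-UAS-bla reporter stimulated with 17beta-estradiol; nearly all actives have a fitted effect of over 45% in size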)
[6] = target: Estrogen receptor (Homo sapiens) (UniProt P03372); experiment: qHTS assay to identify small molecule agonists of the estrogen receptor alpha (ER-alpha) signaling pathway (AID 743075; calls by dose curve;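 also: HEK293 GripTite cells with ER-alpha and UAS-driven beta-lactamase reporter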)
[7] = target: Estrogen receptor (Homo sapiens) (UniProt P03372); experiment: qHTS assay to identify small molecule agonists of the estrogen receptor alpha (ER-alpha) signaling pathway using the BG1 cell line (AID 743079); also: nearly all actives have a fitted effect of over 20% in size
[8] = qHTS assay to identify small molecule antagonists of the estrogen receptor alpha (ER-alpha) signaling pathway using the BG1 cell line (AID 743080; calls by dose curve;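 also: BG1 cells stimulated with 17beta-estradiol alongside compound; series mostly up to about 70 µM; nearly all actives have a fitted effect of over 25% in size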)
Method in brief: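 BG1Luc4E2, endogenous ER-alpha, 4xERE-luc; 5 d charcoal-stripped FBS, phenol red free; 24 h plating; cpd + 17beta-estradiol 21.5 h, 37 C/5% CO2; CellTiter-Fluor viability 30 min, then ONE-Glo luciferase 30 min RT.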

[9] = qHTS assay to identify small molecule antagonists of the estrogen receptor alpha (ER-alpha) signaling pathway using the BG1 cell line - cell viability counter screen (AID 743081);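 also: compound given together with 17beta-estradiol as the ER stimulus; series mostly up to about 70 µM; nearly all actives have a fitted effect of over 45% in size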
Aromatase (Homo sapiens) = Aromatase (Homo sapiens) (UniProt P11511); experiment: qHTS assay to identify aromatase inhibitors (AID 743083); also: series mostly up to about 70 µM; nearly all actives have a fitted effect of over 55% in size
[10] = qHTS assay to identify aromatase inhibitors - cell viability counter screen (AID 743084);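 also: cells stimulated with testosterone during compound exposure; nearly all actives have a fitted effect of over 55% in size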
[11] = target: Aryl hydrocarbon receptor (Homo sapiens) (UniProt P35869); experiment: qHTS assay to identify small molecule that activate the aryl hydrocarbon receptor (AhR) signaling pathway (AID 743085);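 also: HG2L7.5c1 human HepG2 liver cells with stably integrated DRE-driven firefly reporter; series mostly up to about 70 µM; nearly all actives have a fitted effect of over 15% in size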
Method in brief: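 Luminescence (ONE-Glo) from a dioxin-responsive-element luciferase reporter in HG2L7.5c1 HepG2 cells after 24 hr compound exposure at 37C; viability measured by CellTiter-Fluor fluorescence beforehand.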

[12] = qHTS assay to identify small molecule that activate the aryl hydrocarbon receptor (AhR) signaling pathway - cell viability counter screen (AID 743086);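 also: HepG2 liver cells carrying the AhR DRE luciferase reporter; series mostly up to about 70 µM; nearly all actives have a fitted effect of over 45% in size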
Method in brief: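 Cytotoxicity counter screen: CellTiter-Fluor signal (30 min, 37 C) in 4000 HepG2 cells/well carrying the DRE-luciferase reporter, following 24 h compound exposure at 37 C.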

[13] = target: Peroxisome proliferator-activated receptor gamma (Homo sapiens) (UniProt P37231); experiment: qHTS assay to identify small molecule agonists of the peroxisome proliferator-activated receptor gamma (PPARg) signaling pathway (AID 743094; active = well fitted activation curve with a large enough effect in the signal ratio in the repeat runs, not every such curve was filed as active; the % refers to the signal ratio)
Method in brief: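 Compounds dissolved in DMSO were added to PPARg UAS-bla HEK293H cells for 17 h at 37C, and reporter expression was quantified by fluorescence intensity after 1 h with LiveBLAzer B/G FRET substrate.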

[14] = target: Peroxisome proliferator-activated receptor gamma (Homo sapiens) (UniProt P37231); experiment: qHTS assay to identify small molecule antagonists of the peroxisome proliferator-activated receptor gamma (PPARg) signaling pathway (AID 743191; calls by dose curve; also: series mostly up to about 63 µM; nearly all actives have a fitted effect of over 30% in size)
Method in brief: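 Beta-lactamase reporter under UAS control in HEK293H PPARg-bla cells; compound treatment 17 h at 37C. Read-out: fluorescence intensity after 1 h room-temperature incubation with LiveBLAzer B/G FRET substrate.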

[15] = qHTS assay to identify small molecule antagonists of the peroxisome proliferator-activated receptor gamma (PPARg) signaling pathway - cell viability counter screen (AID 743194); also: nearly all actives have a fitted effect of over 55% in size
Method in brief: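 Viability was measured as CellTiter-Glo luminescence in GeneBLAzer PPARg UAS-bla HEK293H cells. These cells had been exposed 17 h at 37 C to compounds together with rosiglitazone at 50 nM final, with the beta-lactamase readout taken in the same wells.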

[16] = qHTS assay for small molecule agonists of the antioxidant response element (ARE) signaling pathway (AID 743202; active = well fitted activation curve with a large enough effect in the signal ratio in the repeat runs, not every such curve was filed as active; the % refers to the signal ratio)
Method in brief: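 Quantitative high-throughput format in HepG2 cells bearing an integrated ARE-beta-lactamase reporter. Compound exposure lasted 16 h at 37 C, and fluorescence was read 2 h after adding LiveBLAzer B/G substrate at room temperature.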

[17] = qHTS assay for small molecule agonists of the antioxidant response element (ARE) signaling pathway - cell viability counter screen (AID 743203; calls by dose curve; also: nearly all actives have a fitted effect of over 55% in size)
Method in brief: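 Following 16 hrs of compound treatment at 37C, HepG2 cells with an ARE-controlled beta-lactamase gene were lysed with CellTiter-Glo. Luminescence was read after 30 min at room temperature.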

[18] = qHTS assay for small molecule activators of the heat shock response signaling pathway - cell viability counter screen (AID 743209); also: nearly all actives have a fitted effect of over 50% in size
Method in brief: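 Readout: CellTiter-Glo luminescence, 30 min at room temperature. System: HSE-bla HeLa cells, 1500/well, plated overnight. Treatment: compounds in DMSO, 5 h at 37 C.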

[19] = qHTS assay for small molecule activators of the heat shock response signaling pathway (AID 743210; active = well fitted activation curve with a large enough effect in the signal ratio in the repeat runs, with a control signal flat, not every such curve was filed as active; the % refers to the signal ratio;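 also: HeLa cells with beta-lactamase reporter driven by heat shock elements; series mostly up to about 63 µM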)
Method in brief: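 HeLa HSE-bla cells, overnight plating; cpd in DMSO 5 h, 37 C; LiveBLAzer B/G FRET substrate 2.5 h RT; fluorescence intensity read.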

Measured: Potency

Sequence of Peroxisome proliferator-activated receptor gamma (Homo sapiens) (P37231 whole entry, looked up): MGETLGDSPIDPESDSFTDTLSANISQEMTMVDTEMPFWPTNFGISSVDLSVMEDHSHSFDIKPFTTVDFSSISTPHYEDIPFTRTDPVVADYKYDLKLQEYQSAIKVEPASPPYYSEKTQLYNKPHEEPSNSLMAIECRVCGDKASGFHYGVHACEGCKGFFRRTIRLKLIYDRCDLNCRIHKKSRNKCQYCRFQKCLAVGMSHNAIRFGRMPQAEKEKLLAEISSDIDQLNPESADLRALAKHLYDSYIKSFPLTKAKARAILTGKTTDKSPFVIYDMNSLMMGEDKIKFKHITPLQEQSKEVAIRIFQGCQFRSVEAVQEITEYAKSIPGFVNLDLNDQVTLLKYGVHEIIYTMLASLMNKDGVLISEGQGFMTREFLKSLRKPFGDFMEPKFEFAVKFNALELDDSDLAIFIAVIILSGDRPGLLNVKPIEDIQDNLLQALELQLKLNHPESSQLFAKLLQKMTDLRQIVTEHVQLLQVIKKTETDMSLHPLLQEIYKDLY
Sequence of Estrogen receptor (Homo sapiens) (P03372 whole entry, looked up): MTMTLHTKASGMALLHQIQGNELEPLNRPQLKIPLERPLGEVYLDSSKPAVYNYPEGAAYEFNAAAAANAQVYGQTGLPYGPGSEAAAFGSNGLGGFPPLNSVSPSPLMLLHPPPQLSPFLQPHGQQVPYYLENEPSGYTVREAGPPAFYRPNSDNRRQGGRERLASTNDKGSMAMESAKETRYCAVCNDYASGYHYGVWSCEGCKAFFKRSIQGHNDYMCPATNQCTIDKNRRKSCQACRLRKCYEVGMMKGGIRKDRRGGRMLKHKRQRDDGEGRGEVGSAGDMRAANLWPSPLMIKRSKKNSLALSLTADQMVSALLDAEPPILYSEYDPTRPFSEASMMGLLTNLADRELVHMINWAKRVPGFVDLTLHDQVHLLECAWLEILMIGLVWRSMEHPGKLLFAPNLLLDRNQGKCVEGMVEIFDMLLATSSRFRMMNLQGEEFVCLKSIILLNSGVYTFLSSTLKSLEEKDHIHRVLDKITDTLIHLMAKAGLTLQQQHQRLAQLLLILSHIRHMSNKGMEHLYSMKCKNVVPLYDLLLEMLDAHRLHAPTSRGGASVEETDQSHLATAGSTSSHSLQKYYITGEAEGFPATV
Sequence of Aryl hydrocarbon receptor (Homo sapiens) (P35869 whole entry, looked up): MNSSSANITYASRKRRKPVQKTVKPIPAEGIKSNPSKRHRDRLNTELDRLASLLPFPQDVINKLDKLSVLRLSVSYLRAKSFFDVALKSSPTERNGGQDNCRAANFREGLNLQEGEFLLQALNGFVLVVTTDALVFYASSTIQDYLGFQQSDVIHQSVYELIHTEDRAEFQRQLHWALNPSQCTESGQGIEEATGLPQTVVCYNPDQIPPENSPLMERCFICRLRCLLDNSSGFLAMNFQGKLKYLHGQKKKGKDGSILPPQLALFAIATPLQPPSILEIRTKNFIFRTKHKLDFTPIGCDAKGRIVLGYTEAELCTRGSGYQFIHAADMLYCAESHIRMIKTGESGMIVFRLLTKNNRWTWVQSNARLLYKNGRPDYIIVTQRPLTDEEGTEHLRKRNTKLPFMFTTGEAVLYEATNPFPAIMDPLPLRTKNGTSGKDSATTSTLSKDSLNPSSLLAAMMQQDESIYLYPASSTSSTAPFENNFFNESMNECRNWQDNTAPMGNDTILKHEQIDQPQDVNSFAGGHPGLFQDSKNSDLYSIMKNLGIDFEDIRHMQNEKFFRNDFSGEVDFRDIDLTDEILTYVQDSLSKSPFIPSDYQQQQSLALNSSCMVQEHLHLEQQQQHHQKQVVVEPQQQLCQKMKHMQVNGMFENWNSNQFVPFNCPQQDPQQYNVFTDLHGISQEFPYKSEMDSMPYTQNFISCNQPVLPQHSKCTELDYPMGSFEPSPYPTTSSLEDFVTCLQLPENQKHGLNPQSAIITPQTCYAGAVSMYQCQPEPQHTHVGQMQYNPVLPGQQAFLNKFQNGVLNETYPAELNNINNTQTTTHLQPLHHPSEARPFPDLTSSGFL
Sequence of Aromatase (Homo sapiens) (P11511 whole entry, looked up): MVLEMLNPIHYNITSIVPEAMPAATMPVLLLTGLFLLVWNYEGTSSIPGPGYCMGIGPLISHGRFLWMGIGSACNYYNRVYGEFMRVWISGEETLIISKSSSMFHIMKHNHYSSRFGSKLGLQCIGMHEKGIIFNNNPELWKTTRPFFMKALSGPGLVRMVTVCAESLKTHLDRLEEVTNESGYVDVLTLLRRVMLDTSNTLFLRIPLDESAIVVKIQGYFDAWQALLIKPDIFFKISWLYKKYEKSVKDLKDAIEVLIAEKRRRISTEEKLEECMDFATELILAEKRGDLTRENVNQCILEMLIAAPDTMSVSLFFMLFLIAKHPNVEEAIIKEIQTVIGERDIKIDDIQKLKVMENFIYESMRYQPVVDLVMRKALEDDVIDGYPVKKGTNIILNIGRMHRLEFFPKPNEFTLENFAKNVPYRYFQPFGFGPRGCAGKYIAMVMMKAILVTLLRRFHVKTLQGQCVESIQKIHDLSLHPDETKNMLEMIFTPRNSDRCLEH

O[C@@H]([C@H](O)[C@H](O)CBr)[C@H](O)CBr
inactive: all assays above

CCCCCCCC/C=C\CCCCCCCCN
not listed: [14] | [15] | [17]
inactive: all other assays above

O=C(O)c1cc(=O)c2ccccc2o1
not listed: [14] | [16]
inactive: all other assays above

CC(=O)CC(=O)Nc1ccc(S(=O)(=O)O)cc1
inactive: all assays above

CC(C)CCCCCOC(=O)CCS
not listed: [16] | [17]
inactive: all other assays above

O=C(O)c1ccc2cc(C(=O)O)ccc2c1
not listed: [16]
inactive: all other assays above

Cc1cccc(C(=O)O)c1O
not listed: [14] | [16] | [18] | [19]
inactive: all other assays above
